Active and inactive are the calls of the source.
Tests used:
[1] = optical density shifts of acrAB sulA E. coli – strain DRC41, OD650, 48 h, E. coli filamentation inducer project, primary screen (AID 1152); conditions: higher = more signal, called active from +8 up or from −8 down;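 also: E. coli MC1000 strain DRC41 lacking acrAB efflux pump and sulA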
[2] = probe aLefty1 binding on compound microarray – biochemical, small-molecule microarray, 635/667 nm fluorescence, primary screen (AID 1153); conditions: higher = more signal;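 also: score merges spot fluorescence with signal-to-noise ratio from the scanned slide images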
[3] = plasmodial surface anion channel blockers, osmotic lysis – cell-based, P. falciparum Indochina, OD700, 1 h, primary screen (AID 1154); conditions: P. falciparum Indochina infected RBC osmotic lysis, higher = more signal, called active from +8 up or from −8 down
[4] = plasmodial surface anion channel blockers, osmotic lysis – cell-based, P. falciparum Indochina, OD700, 2 h, primary screen (AID 1155);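 also: lysis reports solute entry through the parasite surface anion channel PSAC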; conditions: P. falciparum Indochina infected erythrocytes, higher = more signal, called active from +8 up or from −8 down
[5] = changes in parasitized red cell lysis, either direction – P. falciparum Indochina, OD700, 3 h, PSAC antagonist project, primary screen (AID 1156); conditions: P. falciparum-infected erythrocytes, osmotic lysis, higher = more signal, called active from +8 up or from −8 down
[6] = plasmodial surface anion channel blockers, osmotic lysis – cell-based, P. falciparum Indochina, OD700, 18 h, primary screen (AID 1157); conditions: P. falciparum Indochina infected erythrocytes, osmotic lysis OD700, 18 h; higher = more signal, called active from +8 up or from −8 down
[7] = S6 kinase pathway phospho-S6 level changes – cell-based, A549, cytoblot, luminescence, serum-stimulated, primary screen (AID 1158); conditions: 5 h, higher = more signal;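 also: serum-stimulated A549 lung adenocarcinoma cells; signal is phosphorylated S6 detected by cytoblot immunostaining with HRP secondary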
[8] = biological target: NADPH oxidase 2 (Homo sapiens) (UniProt P04839); test: compounds shifting NOX2 Amplex Red fluorescence – cell-based, HEK293-NOX2, PMA-stimulated, NOX inhibitor project, primary screen (AID 1159); conditions: 45 min, higher = more signal, called active from +8 up or from −8 down; also: test concentration not given here
[9] = biological target: NADPH oxidase 4 (Homo sapiens) (UniProt Q9NPH5); test: compounds shifting NOX4 Amplex Red fluorescence – cell-based, HEK293-NOX4, tetracycline-induced, NOX inhibitor project, primary screen (AID 1160); conditions: HEK293-NOX4, Amplex Red H2O2 fluorescence, 45 min; higher = more signal, called active from +8 up or from −8 down
[10] = biological target: NADPH oxidase 5 (Homo sapiens) (UniProt Q96PH1); test: compounds shifting NOX5 Amplex Red fluorescence – cell-based, HEK293-NOX5, NOX inhibitor project, primary screen (AID 1161); conditions: HEK293-NOX5, ionomycin, 45 min, higher = more signal
Sequence of NADPH oxidase 5 (Homo sapiens) (Q96PH1 whole entry, looked up): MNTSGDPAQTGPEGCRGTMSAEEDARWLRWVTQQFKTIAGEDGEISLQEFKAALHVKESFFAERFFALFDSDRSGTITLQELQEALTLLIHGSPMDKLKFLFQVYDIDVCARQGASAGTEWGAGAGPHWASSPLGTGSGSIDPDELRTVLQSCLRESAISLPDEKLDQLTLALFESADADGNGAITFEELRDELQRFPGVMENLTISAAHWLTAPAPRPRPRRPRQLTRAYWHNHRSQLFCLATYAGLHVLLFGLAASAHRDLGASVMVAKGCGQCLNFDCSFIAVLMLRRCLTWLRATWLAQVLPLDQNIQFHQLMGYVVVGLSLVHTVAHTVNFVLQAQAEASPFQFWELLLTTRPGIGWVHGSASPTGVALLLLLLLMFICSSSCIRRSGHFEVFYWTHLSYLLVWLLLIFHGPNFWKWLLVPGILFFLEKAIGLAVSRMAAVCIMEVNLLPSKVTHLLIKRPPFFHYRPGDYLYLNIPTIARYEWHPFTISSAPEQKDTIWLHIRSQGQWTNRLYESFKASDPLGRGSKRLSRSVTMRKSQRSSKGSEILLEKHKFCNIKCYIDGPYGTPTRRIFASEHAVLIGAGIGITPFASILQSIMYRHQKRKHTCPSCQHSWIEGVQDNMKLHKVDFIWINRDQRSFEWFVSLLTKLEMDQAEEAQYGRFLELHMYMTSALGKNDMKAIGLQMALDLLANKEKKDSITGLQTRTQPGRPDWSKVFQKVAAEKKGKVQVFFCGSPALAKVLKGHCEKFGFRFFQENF

Sequence of NADPH oxidase 4 (Homo sapiens) (Q9NPH5 whole entry, looked up): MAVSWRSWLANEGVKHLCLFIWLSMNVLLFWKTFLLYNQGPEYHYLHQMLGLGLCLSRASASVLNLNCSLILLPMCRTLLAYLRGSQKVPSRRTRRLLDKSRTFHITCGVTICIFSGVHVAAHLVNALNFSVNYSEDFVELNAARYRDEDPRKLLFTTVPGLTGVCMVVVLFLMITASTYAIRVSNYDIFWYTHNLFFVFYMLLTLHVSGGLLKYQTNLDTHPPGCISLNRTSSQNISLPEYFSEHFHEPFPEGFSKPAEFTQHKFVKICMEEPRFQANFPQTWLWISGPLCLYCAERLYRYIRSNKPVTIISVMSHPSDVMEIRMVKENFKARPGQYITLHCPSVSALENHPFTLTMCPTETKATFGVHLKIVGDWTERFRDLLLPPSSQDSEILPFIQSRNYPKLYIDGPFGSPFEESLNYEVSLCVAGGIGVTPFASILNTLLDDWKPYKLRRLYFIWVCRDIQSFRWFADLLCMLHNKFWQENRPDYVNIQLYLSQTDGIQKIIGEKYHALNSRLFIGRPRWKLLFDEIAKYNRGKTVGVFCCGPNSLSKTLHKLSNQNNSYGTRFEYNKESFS
Sequence of NADPH oxidase 2 (Homo sapiens) (P04839 whole entry, looked up): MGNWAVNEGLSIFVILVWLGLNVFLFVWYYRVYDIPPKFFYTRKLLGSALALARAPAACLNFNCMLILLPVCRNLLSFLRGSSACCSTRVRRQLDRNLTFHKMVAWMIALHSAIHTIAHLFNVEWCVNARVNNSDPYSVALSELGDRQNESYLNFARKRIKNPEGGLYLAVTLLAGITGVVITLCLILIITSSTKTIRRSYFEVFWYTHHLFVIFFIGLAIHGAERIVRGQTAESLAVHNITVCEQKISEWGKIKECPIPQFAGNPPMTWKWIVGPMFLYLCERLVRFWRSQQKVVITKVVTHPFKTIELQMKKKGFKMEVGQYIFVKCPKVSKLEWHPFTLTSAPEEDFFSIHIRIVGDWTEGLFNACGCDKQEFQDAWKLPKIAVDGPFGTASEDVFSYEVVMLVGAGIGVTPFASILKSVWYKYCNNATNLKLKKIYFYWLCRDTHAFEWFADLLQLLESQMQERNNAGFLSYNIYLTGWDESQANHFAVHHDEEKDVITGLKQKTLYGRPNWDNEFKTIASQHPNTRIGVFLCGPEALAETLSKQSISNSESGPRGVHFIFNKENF

**Q.** For `CN1C(=O)C2C=CC(C(O)c3ccccn3)N(Nc3ccccc3)C2C1=O` (stereo not given), which z-score [1] is on record?
**A.** -0.434 (inactive)

**Q.** And the composite z-score [2]?
**A.** -0.093

**Q.** And the z-score [3]?
**A.** 0.844 (inactive)

**Q.** What about the z-score [4] of the same compound?
**A.** 1.09 (inactive)

**Q.** What about the z-score [5] of the same compound?
**A.** -0.197 (inactive)

**Q.** And the z-score [6]?
**A.** 1.12 (inactive)

**Q.** And the z-score [7]?
**A.** -0.669

**Q.** And the z-score [8]?
**A.** -1.35 (inactive)

**Q.** What about the z-score [9] of the same compound?
**A.** -4.52 (inactive)

**Q.** And the z-score [10]?
**A.** -2.9

**Q.** For `O=C1O[C@H](c2ccccc2)[C@H](c2ccccc2)N2[C@H]1[C@@H](C(=O)O)[C@]1(C(=O)Nc3ccc(C#CC4(O)CCCCCC4)cc31)[C@H]2c1ccc(OCCO)cc1`, which z-score [1] is on record?
**A.** -1.21 (inactive)

**Q.** What about the composite z-score [2] of the same compound?
**A.** -0.031

**Q.** And the z-score [3]?
**A.** 1.14 (inactive)

**Q.** And the z-score [4]?
**A.** -0.795 (inactive)

**Q.** And the z-score [5]?
**A.** -9.96 (active)

**Q.** And the z-score [6]?
**A.** -0.71 (inactive)

**Q.** And the z-score [7]?
**A.** -0.424

**Q.** What about the z-score [8] of the same compound?
**A.** 2.71 (inactive)

**Q.** And the z-score [9]?
**A.** -0.335 (inactive)

**Q.** And the z-score [10]?
**A.** 1.25

**Q.** For `CCC[C@@H]1C=C(C(=O)O)[C@H](c2ccc(C)cc2)N1S(=O)(=O)c1ccc(C)cc1`, which z-score [1] is on record?
**A.** -0.75 (inactive)

**Q.** What about the composite z-score [2] of the same compound?
**A.** 0.114

**Q.** What about the z-score [3] of the same compound?
**A.** 0.0822 (inactive)

**Q.** What about the z-score [4] of the same compound?
**A.** 0.932 (inactive)

**Q.** What about the z-score [5] of the same compound?
**A.** -0.246 (inactive)

**Q.** What about the z-score [6] of the same compound?
**A.** 1.03 (inactive)

**Q.** What about the z-score [7] of the same compound?
**A.** -0.476

**Q.** What about the z-score [8] of the same compound?
**A.** 0.769 (inactive)

**Q.** And the z-score [9]?
**A.** -0.741 (inactive)

**Q.** What about the z-score [10] of the same compound?
**A.** 0.101

**Q.** For `C=CCC(OC(C)=O)[C@@H]1[C@@H](N(Cc2ccc(-c3cccc(C(F)(F)F)c3)o2)C(=O)c2ccc(C)cc2)c2cc(OCCCO)ccc2N1C(=O)c1ccc(-c2ccccc2)cc1` (stereo not given in full), which z-score [1] is on record?
**A.** 1.35 (inactive)

**Q.** And the composite z-score [2]?
**A.** -0.0464

**Q.** And the z-score [3]?
**A.** 1.93 (inactive)

**Q.** What about the z-score [4] of the same compound?
**A.** 0.705 (inactive)

**Q.** What about the z-score [5] of the same compound?
**A.** -0.0802 (inactive)

**Q.** What about the z-score [6] of the same compound?
**A.** -0.0352 (inactive)

**Q.** What about the z-score [7] of the same compound?
**A.** -0.047

**Q.** What about the z-score [8] of the same compound?
**A.** -3.28 (inactive)

**Q.** And the z-score [9]?
**A.** 0.822 (inactive)

**Q.** And the z-score [10]?
**A.** 2.25

**Q.** For `C=C(CCCC)/C(=C/C[C@H](OC(C)=O)c1ccc(CO)o1)c1cnc2ccccc2c1`, which z-score [1] is on record?
**A.** -0.134 (inactive)

**Q.** And the composite z-score [2]?
**A.** 0.0557

**Q.** What about the z-score [3] of the same compound?
**A.** 5.4 (inactive)

**Q.** And the z-score [4]?
**A.** 0.452 (inactive)

**Q.** And the z-score [5]?
**A.** 0.435 (inactive)

**Q.** And the z-score [6]?
**A.** 0.136 (inactive)

**Q.** And the z-score [7]?
**A.** 0.307

**Q.** What about the z-score [8] of the same compound?
**A.** -0.719 (inactive)

**Q.** What about the z-score [9] of the same compound?
**A.** -0.447 (inactive)

**Q.** And the z-score [10]?
**A.** -0.582

**Q.** For `O=C(OCCF)C1=CCC(c2cccc(Cl)c2)O1` (stereo not given), which z-score [1] is on record?
**A.** 0.562 (inactive)

**Q.** What about the composite z-score [2] of the same compound?
**A.** -0.378

**Q.** What about the z-score [3] of the same compound?
**A.** 16.4 (active)

**Q.** And the z-score [4]?
**A.** 0.0666 (inactive)

**Q.** And the z-score [5]?
**A.** -0.628 (inactive)

**Q.** And the z-score [6]?
**A.** -1.21 (inactive)

**Q.** And the z-score [7]?
**A.** 0.543

**Q.** What about the z-score [8] of the same compound?
**A.** -0.0482 (inactive)

**Q.** What about the z-score [9] of the same compound?
**A.** 0.842 (inactive)

**Q.** And the z-score [10]?
**A.** 0.382

**Q.** For `CC(C)(C)N1CC=CC23O[C@@H]4/C=C\CCCOC(=O)C4[C@H]2C(=O)N(CCO)[C@@H]3C1=O` (stereo not given in full), which z-score [1] is on record?
**A.** 0.583 (inactive)

**Q.** What about the composite z-score [2] of the same compound?
**A.** -0.552

**Q.** And the z-score [3]?
**A.** 0.806 (inactive)

**Q.** And the z-score [4]?
**A.** 1.01 (inactive)

**Q.** And the z-score [5]?
**A.** 0.17 (inactive)

**Q.** And the z-score [6]?
**A.** 0.603 (inactive)

**Q.** And the z-score [7]?
**A.** -0.495

**Q.** And the z-score [8]?
**A.** 1.58 (inactive)

**Q.** What about the z-score [9] of the same compound?
**A.** 0.0377 (inactive)

**Q.** And the z-score [10]?
**A.** 2.17

**Q.** With `C=C[C@H](C)[C@@H](O)c1ccc(O)c2ccccc12` as the compound, how does the z-score [1] read?
**A.** 0.048 (inactive)

**Q.** And the composite z-score [2]?
**A.** 0.169

**Q.** What about the z-score [3] of the same compound?
**A.** 1.01 (inactive)

**Q.** What about the z-score [4] of the same compound?
**A.** 1.05 (inactive)

**Q.** What about the z-score [5] of the same compound?
**A.** 0.0353 (inactive)

**Q.** And the z-score [6]?
**A.** 1.02 (inactive)

**Q.** What about the z-score [7] of the same compound?
**A.** -0.157

**Q.** And the z-score [8]?
**A.** -5.28 (inactive)

**Q.** What about the z-score [9] of the same compound?
**A.** -1.05 (inactive)

**Q.** And the z-score [10]?
**A.** 1.33

**Q.** What does the source list for `O=C1OCCC/C=C\[C@H]2OC34C=CCN(Cn5nnc6ccccc65)C(=O)[C@H]3N(CCCCCO)C(=O)[C@@H]4C12` (stereo not given in full)?
**A.** z-score [1]: 0.246 (inactive); composite z-score [2]: 0.278; z-score [3]: 2.6 (inactive); z-score [4]: 0.0767 (inactive); z-score [5]: -0.212 (inactive); z-score [6]: 0.479 (inactive); z-score [7]: -0.339; z-score [8]: 0.871 (inactive); z-score [9]: -0.167 (inactive); z-score [10]: 1.15

**Q.** For `C=CCC(OC(C)=O)[C@@H]1[C@@H](N(Cc2cc3ccccc3o2)C(=O)c2ccc(C)cc2)c2cc(OCCCO)ccc2N1C(=O)c1ccc2ccccc2c1` (stereo not given in full), which z-score [1] is on record?
**A.** 2.19 (inactive)

**Q.** And the composite z-score [2]?
**A.** 0.168

**Q.** What about the z-score [3] of the same compound?
**A.** 1.32 (inactive)

**Q.** And the z-score [4]?
**A.** 0.393 (inactive)

**Q.** And the z-score [5]?
**A.** -0.44 (inactive)

**Q.** What about the z-score [6] of the same compound?
**A.** 0.0878 (inactive)

**Q.** What about the z-score [7] of the same compound?
**A.** 0.147

**Q.** What about the z-score [8] of the same compound?
**A.** 0.355 (inactive)

**Q.** What about the z-score [9] of the same compound?
**A.** 0.89 (inactive)

**Q.** And the z-score [10]?
**A.** 2.7

**Q.** What does the source list for `COc1ccc([Si](C)(C)[C@@H]2[C@@H](CC(=O)N3CCC[C@H]3CO)O[C@]3(C(=O)N(C)c4c(Br)cc(C)cc43)[C@H]2C)cc1`?
**A.** z-score [1]: -0.674 (inactive); composite z-score [2]: -0.251; z-score [3]: 5.59 (inactive); z-score [4]: 0.576 (inactive); z-score [5]: 0.405 (inactive); z-score [6]: 0.768 (inactive); z-score [7]: -0.415; z-score [8]: 1.73 (inactive); z-score [9]: 1.17 (inactive); z-score [10]: 3.69

**Q.** For `O=C1OCCC=C[C@H]2OC34C=CCN(Cc5ccccc5)C(=O)[C@H]3N(CCCCCO)C(=O)[C@@H]4C12` (stereo not given in full), which z-score [1] is on record?
**A.** 1.8 (inactive)

**Q.** And the composite z-score [2]?
**A.** 0.282

**Q.** And the z-score [3]?
**A.** 1.77 (inactive)

**Q.** And the z-score [4]?
**A.** 0.18 (inactive)

**Q.** What about the z-score [5] of the same compound?
**A.** 2.12 (inactive)

**Q.** What about the z-score [6] of the same compound?
**A.** 0.551 (inactive)

**Q.** What about the z-score [7] of the same compound?
**A.** 0.469

**Q.** And the z-score [8]?
**A.** 1.39 (inactive)

**Q.** What about the z-score [9] of the same compound?
**A.** 0.701 (inactive)

**Q.** And the z-score [10]?
**A.** 1.38

**Q.** For `C=CC[C@@]1(C(=O)N2CCOCC2)N=C(c2ccc(OCCCO)cc2)O[C@@H]1c1ccccc1N=[N+]=[N-]`, which z-score [1] is on record?
**A.** 0.483 (inactive)

**Q.** And the composite z-score [2]?
**A.** 0.571

**Q.** What about the z-score [3] of the same compound?
**A.** 35.1 (active)

**Q.** What about the z-score [4] of the same compound?
**A.** 28.1 (active)

**Q.** What about the z-score [5] of the same compound?
**A.** 3.17 (inactive)

**Q.** What about the z-score [6] of the same compound?
**A.** 7.41 (inactive)

**Q.** What about the z-score [7] of the same compound?
**A.** 1.92

**Q.** What about the z-score [8] of the same compound?
**A.** -2.14 (inactive)

**Q.** What about the z-score [9] of the same compound?
**A.** -0.164 (inactive)

**Q.** What about the z-score [10] of the same compound?
**A.** -2.02
